# Assay results: PubChem BioAssay (Tox21)
# Unmarked numbers belong to inactive results. Records with an inconclusive call do not appear. Where a call stands in place of a potency, no number is given. Active and inactive are the calls of the source. Calls follow the shape of the dose curve; as a rule, active = well fitted curve in the direction sought with a large enough effect in the repeat runs; inconclusive = weak or mixed curves; inactive = no such curve, though single readings can be large; an effect the other way counts as inactive or inconclusive.
# Tests used:
# [1] = qHTS RealTime-Glo MT Cell Viability Assay in HEK293 cells - 16 hour (AID 1224872); also: nearly all actives have a fitted effect of over 50% in size; also: potency is read from the fitted curve at half-maximal effect
# Outline: (§1)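 Homogeneous bioluminescent viability format in HEK293 cells (600 cells/well). Following 5 h at 37 C/5% CO2, 23 nL compound was pintooled; the signal was measured repeatedly during 40 h incubation.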
# [2] = qHTS RealTime-Glo MT Cell Viability Assay in HepG2 cells - 8 hour (AID 1224873); also: nearly all actives have a fitted effect of over 55% in size
# Outline: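 HepG2 cells mixed with RealTime-Glo MT reagents (NanoLuc plus cell-permeant prosubstrate) were seeded at 600 cells/well, incubated 5 h at 37 C/5% CO2, then pinned with compounds in DMSO; nonlytic luminescence tracked viability during 40 h treatment.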
# [3] = qHTS RealTime-Glo MT Cell Viability Assay in HEK293 cells - 40 hour (AID 1224874); details: RealTime-Glo luminescence; max response: active compounds read low; also: nearly all actives have a fitted effect of over 50% in size; also: potency is read from the fitted curve at half-maximal effect
# Outline: (§2)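 600 HEK293 cells per well, dispensed already mixed with RealTime-Glo MT reagents. Compound dosing came 5 h later. The same wells were read for luminescence at 0, 8, 16, 24, 32 and 40 h of exposure at 37 C.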
# [4] = A CellTox Green Cytotoxicity Assay to monitor cytotoxicity in HEK293 cells - 24 hour (AID 1224875); also: nearly all actives have a fitted effect of over 45% in size; also: potency is read from the fitted curve at half-maximal effect
# Outline: (§3)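 Dead-cell fluorescence measured kinetically: asymmetric cyanine dye, HEK293, 600 cells/well, 5 h settle, 23 nL cpd/DMSO, 37 C, reads 0–40 h every 8 h.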
# [5] = A CellTox Green Cytotoxicity Assay to monitor cytotoxicity in HepG2 cells - 16 hour (AID 1224876); also: nearly all actives have a fitted effect of over 45% in size
# Outline: (§4)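 First, HepG2 cells (600/well) mixed with reagent were plated; second, after 5 h at 37 C they received compounds via pintool; third, fluorescence was measured at 0 h through 40 h at 8 h intervals.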
# [6] = qHTS RealTime-Glo MT Cell Viability Assay in HepG2 cells - 32 hour (AID 1224877); also: nearly all actives have a fitted effect of over 55% in size; also: potency is read from the fitted curve at half-maximal effect
# Outline: (§5)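 Cell number in HepG2 cultures estimated from NanoLuc luminescence generated by metabolic reduction of a prosubstrate by living cells. The homogeneous, nonlytic format allowed repeated reads at 0, 8, 16, 24, 32 and 40 h of compound exposure.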
# [7] = A CellTox Green Cytotoxicity Assay to monitor cytotoxicity in HepG2 cells - 24 hour (AID 1224878); also: nearly all actives have a fitted effect of over 45% in size; also: potency is read from the fitted curve at half-maximal effect
# Outline: as §4
# [8] = A CellTox Green Cytotoxicity Assay to monitor cytotoxicity in HepG2 cells - 40 hour (AID 1224879); also: nearly all actives have a fitted effect of over 40% in size; also: potency is read from the fitted curve at half-maximal effect
# Outline: as §4
# [9] = qHTS RealTime-Glo MT Cell Viability Assay in HEK293 cells - 0 hour (AID 1224880); also: top concentration of the series differs between compounds; nearly all actives have a fitted effect of over 45% in size
# Outline: as §2
# [10] = A CellTox Green Cytotoxicity Assay to monitor cytotoxicity in HepG2 cells - 0 hour (AID 1224882); also: nearly all actives have a fitted effect of over 35% in size
# Outline: as §4
# [11] = A CellTox Green Cytotoxicity Assay to monitor cytotoxicity in HepG2 cells - 32 hour (AID 1224883); also: nearly all actives have a fitted effect of over 50% in size; also: potency is read from the fitted curve at half-maximal effect
# Outline: as §4
# [12] = A CellTox Green Cytotoxicity Assay to monitor cytotoxicity in HEK293 cells - 8 hour (AID 1224884); also: nearly all actives have a fitted effect of over 35% in size
# Outline: as §3
# [13] = qHTS RealTime-Glo MT Cell Viability Assay in HepG2 cells - 16 hour (AID 1224885); also: nearly all actives have a fitted effect of over 50% in size
# Outline: as §5
# [14] = A CellTox Green Cytotoxicity Assay to monitor cytotoxicity in HEK293 cells - 16 hour (AID 1224888); also: nearly all actives have a fitted effect of over 35% in size
# Outline: as §3
# [15] = qHTS RealTime-Glo MT Cell Viability Assay in HepG2 cells - 0 hour (AID 1224889); also: nearly all actives have a fitted effect of over 50% in size
# Outline: as §5
# [16] = A CellTox Green Cytotoxicity Assay to monitor cytotoxicity in HepG2 cells - 8 hour (AID 1224890); also: nearly all actives have a fitted effect of over 45% in size
# Outline: as §4
# [17] = qHTS assay to identify small molecule antagonists of the estrogen receptor alpha (ER-alpha) signaling pathway using the BG1 cell line in the presence of 0.1 nM 17-beta-estradiol - cell viability counter screen (AID 1259241); also: nearly all actives have a fitted effect of over 40% in size
# Outline: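 Live-cell protease activity (CellTiter-Fluor fluorescence, 30 min) was read in the same wells after VM7Luc4E2 cells had been exposed to compounds with 0.1 nM 17beta-estradiol for 22 hr at 37C.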
# [18] = qHTS RealTime-Glo MT Cell Viability Assay in HEK293 cells - 24 hour (AID 1224886); also: nearly all actives have a fitted effect of over 50% in size; also: potency is read from the fitted curve at half-maximal effect
# Outline: as §1
# [19] = qHTS RealTime-Glo MT Cell Viability Assay in HEK293 cells - 8 hour (AID 1224887)
# Outline: as §2
# [20] = A CellTox Green Cytotoxicity Assay to monitor cytotoxicity in HEK293 cells - 32 hour (AID 1224881); also: nearly all actives have a fitted effect of over 40% in size; also: potency is read from the fitted curve at half-maximal effect
# Outline: as §3
structure (smiles),measurement,setting,value
CCCCOC(=O)CCS,Potency,[1],inactive
same,Potency,[2],inactive
same,max response,[3],5.96%
same,Potency,[4],inactive
same,Potency,[5],inactive
same,Potency,[6],inactive
same,Potency,[7],inactive
same,Potency,[8],inactive
same,Potency,[9],inactive
same,Potency,[10],inactive
same,Potency,[11],inactive
same,Potency,[12],inactive
same,Potency,[13],inactive
same,Potency,[14],inactive
same,Potency,[15],inactive
same,Potency,[16],inactive
same,Potency,[17],inactive
CC(C)(O)c1ccccc1CC[C@@H](SCC1(CC(=O)O)CC1)c1cccc(/C=C/c2ccc3ccc(Cl)cc3n2)c1,Potency,[1],inactive
same,Potency,[2],inactive
same,max response,[3],0.38%
same,Potency,[4],inactive
same,Potency,[5],inactive
same,Potency,[6],inactive
same,Potency,[7],inactive
same,Potency,[8],inactive
same,Potency,[9],inactive
same,Potency,[10],inactive
same,Potency,[11],inactive
same,Potency,[12],inactive
same,Potency,[13],inactive
same,Potency,[18],inactive
same,Potency,[19],inactive
same,Potency,[14],inactive
same,Potency,[15],inactive
same,Potency,[16],inactive
same,Potency,[17],inactive
Cc1nc2ccccn2c(=O)c1CCN1CCC(C(=O)c2ccc(F)cc2)CC1,Potency,[1],4.77 µM (active)
same,Potency,[2],inactive
same,Potency,[3],8.49 µM (active)
same,Potency,[4],inactive
same,Potency,[5],inactive
same,Potency,[6],inactive
same,Potency,[7],inactive
same,Potency,[9],inactive
same,Potency,[20],inactive
same,Potency,[10],inactive
same,Potency,[11],inactive
same,Potency,[12],inactive
same,Potency,[13],inactive
same,Potency,[18],7.56 µM (active)
same,Potency,[14],inactive
same,Potency,[15],inactive
same,Potency,[16],inactive
same,Potency,[17],inactive
CNC(=O)N(c1ccccc1)c1ccccc1,Potency,[1],inactive
same,Potency,[2],inactive
same,max response,[3],10.9%
same,Potency,[4],inactive
same,Potency,[5],inactive
same,Potency,[6],inactive
same,Potency,[7],inactive
same,Potency,[8],inactive
same,Potency,[9],inactive
same,Potency,[10],inactive
same,Potency,[11],inactive
same,Potency,[12],inactive
same,Potency,[13],inactive
same,Potency,[19],inactive
same,Potency,[14],inactive
same,Potency,[15],inactive
same,Potency,[16],inactive
same,Potency,[17],inactive
CC(C)C(=O)O,Potency,[1],inactive
same,Potency,[2],inactive
same,max response,[3],9.49%
same,Potency,[4],inactive
same,Potency,[5],inactive
same,Potency,[6],inactive
same,Potency,[7],inactive
same,Potency,[8],inactive
same,Potency,[9],inactive
same,Potency,[10],inactive
same,Potency,[11],inactive
same,Potency,[12],inactive
same,Potency,[13],inactive
same,Potency,[18],inactive
same,Potency,[19],inactive
same,Potency,[14],inactive
same,Potency,[15],inactive
same,Potency,[16],inactive
same,Potency,[17],inactive
CCCOC(=O)c1ccc(C(=O)OCCC)nc1,Potency,[1],inactive
same,Potency,[2],inactive
same,max response,[3],7.22%
same,Potency,[4],inactive
same,Potency,[5],inactive
same,Potency,[6],inactive
same,Potency,[7],inactive
same,Potency,[9],inactive
same,Potency,[20],inactive
same,Potency,[10],inactive
same,Potency,[11],inactive
same,Potency,[12],inactive
same,Potency,[13],inactive
same,Potency,[18],inactive
same,Potency,[19],inactive
same,Potency,[14],inactive
same,Potency,[15],inactive
same,Potency,[16],inactive
same,Potency,[17],inactive
O=Cc1c(Cl)cccc1Cl,Potency,[1],inactive
same,Potency,[2],inactive
same,max response,[3],-15.3%
same,Potency,[4],inactive
same,Potency,[5],inactive
same,Potency,[6],inactive
same,Potency,[7],inactive
same,Potency,[9],inactive
same,Potency,[10],inactive
same,Potency,[11],inactive
same,Potency,[12],inactive
same,Potency,[13],inactive
same,Potency,[18],inactive
same,Potency,[19],inactive
same,Potency,[14],inactive
same,Potency,[15],inactive
same,Potency,[16],inactive
same,Potency,[17],inactive
C[C@@H]1C[C@H]2[C@@H]3CCC4=CC(=O)C=C[C@]4(C)[C@@]3(F)[C@@H](O)C[C@]2(C)[C@H]1C(=O)CO,Potency,[1],inactive
same,Potency,[2],inactive
same,max response,[3],-9.79%
same,Potency,[4],inactive
same,Potency,[5],inactive
same,Potency,[6],inactive
same,Potency,[7],inactive
same,Potency,[8],inactive
same,Potency,[9],inactive
same,Potency,[10],inactive
same,Potency,[11],inactive
same,Potency,[12],inactive
same,Potency,[13],inactive
same,Potency,[14],inactive
same,Potency,[16],inactive
same,Potency,[17],inactive
CC(Cl)C(Cl)Cl (centres undefined),Potency,[1],inactive
same,Potency,[2],inactive
same,max response,[3],-7.3%
same,Potency,[4],42.9 µM (active)
same,Potency,[5],inactive
same,Potency,[6],inactive
same,Potency,[7],inactive
same,Potency,[8],inactive
same,Potency,[9],inactive
same,Potency,[20],48.2 µM (active)
same,Potency,[10],inactive
same,Potency,[11],inactive
same,Potency,[13],inactive
same,Potency,[18],inactive
same,Potency,[19],inactive
same,Potency,[15],inactive
same,Potency,[16],inactive
same,Potency,[17],inactive
CC(CCO)CCc1ccccc1 (centres undefined),Potency,[1],inactive
same,Potency,[2],inactive
same,max response,[3],-8.5%
same,Potency,[4],inactive
same,Potency,[6],inactive
same,Potency,[7],inactive
same,Potency,[8],inactive
same,Potency,[9],inactive
same,Potency,[20],inactive
same,Potency,[10],inactive
same,Potency,[11],inactive
same,Potency,[12],inactive
same,Potency,[13],inactive
same,Potency,[18],inactive
same,Potency,[14],inactive
same,Potency,[15],inactive
same,Potency,[16],inactive
same,Potency,[17],inactive
CN(C)CCOC1=Cc2ccccc2Sc2ccc(Cl)cc21,Potency,[1],inactive
same,Potency,[2],inactive
same,max response,[3],-22.7%
same,Potency,[4],inactive
same,Potency,[6],21.3 µM (active)
same,Potency,[7],23.9 µM (active)
same,Potency,[8],23.9 µM (active)
same,Potency,[10],inactive
same,Potency,[11],23.9 µM (active)
same,Potency,[12],inactive
same,Potency,[19],inactive
same,Potency,[14],inactive
same,Potency,[16],inactive
same,Potency,[17],inactive
CCCCCCCCSCCO,Potency,[1],inactive
same,Potency,[2],inactive
same,max response,[3],0.336%
same,Potency,[4],inactive
same,Potency,[6],inactive
same,Potency,[7],43.6 µM (active)
same,Potency,[8],43.6 µM (active)
same,Potency,[9],inactive
same,Potency,[10],inactive
same,Potency,[11],43.6 µM (active)
same,Potency,[12],inactive
same,Potency,[13],inactive
same,Potency,[18],inactive
same,Potency,[14],inactive
same,Potency,[15],inactive
same,Potency,[16],inactive
same,Potency,[17],inactive
CCC(C(=O)OCCN(CC)CC)c1ccccc1 (centres undefined),Potency,[1],inactive
same,Potency,[2],inactive
same,max response,[3],8.92%
same,Potency,[4],inactive
same,Potency,[6],inactive
same,Potency,[7],inactive
same,Potency,[8],inactive
same,Potency,[9],inactive
same,Potency,[20],inactive
same,Potency,[10],inactive
same,Potency,[11],inactive
same,Potency,[12],inactive
same,Potency,[13],inactive
same,Potency,[18],inactive
same,Potency,[19],inactive
same,Potency,[14],inactive
same,Potency,[15],inactive
same,Potency,[16],inactive
same,Potency,[17],inactive
CCn1cc(C(=O)O)c(=O)c2cc(F)c(N3CCNCC3)nc21,Potency,[1],inactive
same,Potency,[2],inactive
same,max response,[3],10.3%
same,Potency,[4],inactive
same,Potency,[5],inactive
same,Potency,[7],inactive
same,Potency,[8],inactive
same,Potency,[9],inactive
same,Potency,[20],inactive
same,Potency,[10],inactive
same,Potency,[11],inactive
same,Potency,[12],inactive
same,Potency,[13],inactive
same,Potency,[18],inactive
same,Potency,[19],inactive
same,Potency,[14],inactive
same,Potency,[15],inactive
same,Potency,[16],inactive
same,Potency,[17],inactive
